This is an account of results in ChEMBL document CHEMBL3433997, “St. Jude Leishmania screening dataset” (2016).

Common to all, as to type: functional
Assay [1] deals with Solute carrier family 2, facilitated glucose transporter member 1 (Homo sapiens) (UniProt P11166). Put plainly: ST_JUDE_LEISH: Cytotoxicity at 2uM final concentration against transgenic Leishmania Mexicana promastigotes LmGLUT1 that are glucose transport deficient and complemented with the human glucose transporter GLUT1. Activity is measured by DNA content using SYBR green in vitro.
Chain of Solute carrier family 2, facilitated glucose transporter member 1 (Homo sapiens) (P11166 whole entry): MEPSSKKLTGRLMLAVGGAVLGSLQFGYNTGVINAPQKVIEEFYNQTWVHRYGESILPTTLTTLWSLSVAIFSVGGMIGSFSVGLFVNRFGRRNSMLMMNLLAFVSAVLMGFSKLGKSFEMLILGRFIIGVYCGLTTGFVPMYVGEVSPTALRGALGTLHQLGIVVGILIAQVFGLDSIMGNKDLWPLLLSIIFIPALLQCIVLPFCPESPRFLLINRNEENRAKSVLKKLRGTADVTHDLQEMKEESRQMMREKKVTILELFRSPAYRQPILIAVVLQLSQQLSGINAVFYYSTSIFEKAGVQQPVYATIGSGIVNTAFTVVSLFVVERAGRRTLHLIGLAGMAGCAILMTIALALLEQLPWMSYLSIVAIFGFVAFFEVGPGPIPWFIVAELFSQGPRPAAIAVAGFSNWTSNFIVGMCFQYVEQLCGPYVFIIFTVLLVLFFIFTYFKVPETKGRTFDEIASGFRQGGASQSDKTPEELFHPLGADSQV

In assay [2] the target is Hexose transporter 1 (Plasmodium falciparum) (UniProt O97467). Put plainly: ST_JUDE_LEISH: Cytotoxicity at 2uM final concentration against transgenic Leishmania Mexicana promastigotes LmPfHT that are glucose transport deficient and complemented with the Plasmodium falciparum hexose transporter. Activity is measured by DNA content using SYBR green in vitro.
The target of assay [3] is Glucose transporter (Leishmania mexicana) (UniProt O61059). Put plainly: ST_JUDE_LEISH: Cytotoxicity at 2uM final concentration against transgenic Leishmania Mexicana promastigotes LmGT2 that are glucose transport deficient and complemented with the L. Mexicana glucose transporter 2. Activity is measured by DNA content using SYBR green in vitro.

As usually defined, the inhibition is the relative decrease from the control value, in per cent. Regarding `Fc1ccc(-c2cncc(-c3ccc(F)cc3)n2)cc1`, the inhibition in assay [1] worked out at 9.28%; in assay [2] it was 6.64%; in assay [3] it was 8.06%.

As for `COc1ccc2nc(-c3ccc(C(=O)NCCCN4CCN(c5cc(Cl)ccc5OC)CC4)cc3OC)[nH]c2c1`, the inhibition in assay [1] turned out to be 2.79%; in assay [2], 1.93%; in assay [3], 3.01%.

For the compound `CS(=O)(=O)CCNc1cc(N2CCc3ncnc(Nc4ccc(OCc5cccc(F)c5)c(Cl)c4)c3C2)ncn1`, the inhibition is -0.04% in assay [1], 0.75% in assay [2] and 0.08% in assay [3].

Take `COc1cc(NC(=O)/C=C/c2cc(F)cc(F)c2F)cc(OCCN2CCC(O)(c3ccccc3)CC2)c1`: the values for the inhibition in assay [1], in assay [2] and in assay [3] were 3.43%, 1.97% and 2.47%, respectively.

As for `CN1CCC(Oc2ccc(CN3CC[C@H](NC(=O)c4ccc(Cl)c(F)c4)C3)c3ccccc23)C1` (stereo partly drawn), the figures for the inhibition in assay [1], in assay [2] and in assay [3] were 0.38%, 3.36% and 2.67%, respectively.

Regarding `Oc1c(C(Nc2ccccn2)c2ccc(Cl)cc2Cl)ccc2cccnc12` (stereo not drawn), the inhibition in assay [1] was determined as 3.22%; in assay [2], 5.81%; in assay [3], 0.74%.

As for `Cc1ccc2c(NC(=O)Nc3ccc(N(C)C)cc3)cc(C)nc2c1`, the inhibition was 5.9% in assay [1], 5.56% in assay [2] and 6.28% in assay [3].

On to `CCCCCCCc1ccc(-c2c(C)[nH]c(C)c(Cl)c2=O)cn1`, for which the inhibition came out at 0.84% in assay [1], 1.55% in assay [2] and 0.07% in assay [3].

For the compound `COc1nc(NCC(C)C)nc(Oc2ccc(=O)n(Cc3ccccc3)n2)n1`, the inhibition in assay [1] worked out at 1.73%; in assay [2], 1.88%; in assay [3], 3.48%.

For the compound `Cc1ccc(NC(=O)c2ccc(C(=O)NC3CCN(CC4CCCCC4)CC3)cc2)cc1`, the inhibition is 2.26% in assay [1], 3.07% in assay [2] and 1.65% in assay [3].

In the case of `O=C1C(c2ccccc2)=C(Nc2cccc([N+](=O)[O-])c2)c2ccccc21`, the values for the inhibition in assay [1], in assay [2] and in assay [3] were 4.58%, 3.72% and 9.44%, respectively.

As for `O=C(/C=C/c1ccc(Cl)c(Cl)c1)NCCCCCN1CCC(NC(=O)Nc2cc(Cl)cc(Cl)c2)CC1`, the results for the inhibition in assay [1], in assay [2] and in assay [3] were 8.59%, 9.64% and 9.93%, respectively.

As to `Clc1ncnc2ncn(Cc3cccc(Br)c3)c12`, the inhibition in assay [1] is 15.3%; in assay [2], 10.7%; in assay [3] it was 10.8%.

Take `Cc1ccc(O)c(-c2cc(C(=O)Nc3ccc(S(=O)(=O)N4CCCCCC4)cc3)[nH]n2)c1`: the inhibition in assay [1] was -2.76%; in assay [2], -1.17%; in assay [3], -0.85%.

As to `Cc1cc(=NN=Cc2ccccc2Cl)c2cc(C(F)(F)F)ccc2[nH]1`, the inhibition in assay [1] is -0.33%; in assay [2] it was -0.65%; in assay [3] it was 1.27%.

As to `c1ccc2c(C3CCN(CCCCOc4ccc5c(c4)CCN(CC4CC4)CC5)CC3)c[nH]c2c1`, the results for the inhibition in assay [1], in assay [2] and in assay [3] were 70.5%, 43.6% and 6.07%, respectively.

`N#Cc1ccc(CNCCCCCCNCc2ccc(C#N)c3ccccc23)c2ccccc12`: the results for the inhibition in assay [1], in assay [2] and in assay [3] were 2.15%, 1.12% and 2.53%, respectively.

On to `CN(C)CC1c2[nH]c3ccccc3c2CCN1C(=O)Nc1ccc(Cl)c(Cl)c1` (stereo not drawn), for which the results for the inhibition in assay [1], in assay [2] and in assay [3] were 5.56%, 7.79% and 5.8%, respectively.

In the case of `O=S(=O)(c1cccc(Br)c1)N1CCCCC(c2ccc(C(F)(F)F)cc2)=N1`, the results for the inhibition in assay [1], in assay [2] and in assay [3] were 1.84%, 3.68% and 2.2%, respectively.

In the case of `CC(C(=O)NC1CCN(c2ccnc(Nc3ccc(F)cc3)n2)C1)c1ccc(Cl)cc1` (stereo not drawn), the inhibition in assay [1] worked out at 1.1%; in assay [2], 0.7%; in assay [3], 2.7%.

Take `CNC(=O)C(C)N(c1ccc(Cl)cc1)c1nc(C(C)(C)C)cs1` (stereo not drawn): the values for the inhibition in assay [1], in assay [2] and in assay [3] were -1.9%, -2.14% and 3.15%, respectively.

Consider `CCCc1ccc(S(=O)(=O)Nc2ccc3c(c2)CCC3)cc1`, for which the inhibition worked out at 1.93% in assay [1], 4.05% in assay [2] and 3.52% in assay [3].

Consider `COc1cc(OC)c2c(c1Cl)O[C@]1(C2=O)C(=O)C(Cc2ccccc2)(Cc2ccccc2)C(=O)C[C@H]1C`, for which the inhibition is 2.41% in assay [1], 3.13% in assay [2] and 2.6% in assay [3].

On to `CN(C)Cc1ccc(-c2cc3ncnc(Nc4ccc(OCc5cccc(F)c5)c(Cl)c4)c3s2)[nH]1`, for which the inhibition in assay [1] was determined as 3.19%; in assay [2] it was 2.49%; in assay [3], 1.76%.

Take `Cn1cncc1C(=O)Nc1cccc(-c2cccc(-c3nc4cc(C(F)(F)F)ccc4[nH]3)c2)c1`: the inhibition was -1.02% in assay [1], 2.87% in assay [2] and -0.89% in assay [3].

Take `CCCNC(=O)c1cncc(-c2ccc(CNC3Cc4ccccc4C3)cc2)c1`: the inhibition is 0% in assay [1], 0.51% in assay [2] and -1.1% in assay [3].

For the compound `O=C(Nc1cccc(-c2nn3ccccc3c2-c2ccnc(Nc3ccccc3)n2)c1)c1c(F)cccc1F`, the results for the inhibition in assay [1], in assay [2] and in assay [3] were 0.96%, 5.19% and 1.51%, respectively.

In the case of `Clc1cccc(C23N/C(=N\c4nc5ccccc5[nH]4)NC2(c2ccccc2)N/C(=N\c2nc4ccccc4[nH]2)N3)c1` (stereo not drawn), the inhibition in assay [1] was found to be 5.03%; in assay [2], 4.69%; in assay [3], 4.94%.

`Cc1cc(CNCCCCCNCc2cccc([N+](=O)[O-])c2)ccc1O`: the inhibition in assay [1] stood at 1.94%; in assay [2], 1.39%; in assay [3], 1.29%.

Consider `Cc1cc(=O)oc2c1ccc1oc(C(O)c3ccc(Cl)cc3)c(C)c12` (stereo not drawn), for which the inhibition in assay [1] is -0.12%; in assay [2] it was 0.59%; in assay [3] it was -1.6%.

Consider `Cc1ccc(C)c(Cn2c(N3CCC(C(=O)NCc4cccs4)CC3)nc3ccccc32)c1`, for which the inhibition in assay [1] is 3.18%; in assay [2], 4.2%; in assay [3], -0.43%.

`CN(C)CCNc1cc(-c2ccc3ccccc3c2)nc2ccccc12`: the inhibition in assay [1] is 1.3%; in assay [2] it was 2.94%; in assay [3], -0.48%.

For the compound `c1ccc(CNCCn2c(-c3ccc4c(c3)CCO4)nc3c(N4CCCC4)cccc32)cc1`, the values for the inhibition in assay [1], in assay [2] and in assay [3] were 11.7%, 8.74% and 6.86%, respectively.

As to `O=C(Nc1cccc(Cl)c1)c1cc2ccccc2cc1O`, the inhibition in assay [1] worked out at 2.74%; in assay [2], 3.05%; in assay [3], 2.04%.

Consider `Cc1csc(-c2nonc2NC(=O)COc2ccccc2C(C)C)n1`, for which the inhibition was 2.07% in assay [1], -1.84% in assay [2] and 2.3% in assay [3].

With `O=C(NCC1CC1)C1CCN(C(c2ccc(Cl)cc2)c2ccc(Cl)cc2)CC1`, the inhibition in assay [1] is 0.44%; in assay [2] it was 1.5%; in assay [3], -2.15%.
